Screens as filed in PubChem BioAssay.
CYP2C9 act – CYP2C9 (human) activation. recombinant CYP2C9, luciferin-H conversion, luminescence; stronger effect = higher value; factor 1 = untreated enzyme, 0 = blocked. AID 1024. P11712. 1.4% of 96,000 active. activation factor at 5 µM;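 active = activation factor of 2 or more for CYP2C9 at a 5 µM dose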;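 also: 0 = sulfaphenazole-blocked wells and 1 = vehicle-only wells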
sEH activator – increases human soluble epoxide hydrolase activity; P34913; activation, % at 2 µM; purified human sEH enzymatic activity, activator screen; 0.04% of 91,000 active; in the data active = activation above about 37%
Target sequence (P34913 whole entry, looked up): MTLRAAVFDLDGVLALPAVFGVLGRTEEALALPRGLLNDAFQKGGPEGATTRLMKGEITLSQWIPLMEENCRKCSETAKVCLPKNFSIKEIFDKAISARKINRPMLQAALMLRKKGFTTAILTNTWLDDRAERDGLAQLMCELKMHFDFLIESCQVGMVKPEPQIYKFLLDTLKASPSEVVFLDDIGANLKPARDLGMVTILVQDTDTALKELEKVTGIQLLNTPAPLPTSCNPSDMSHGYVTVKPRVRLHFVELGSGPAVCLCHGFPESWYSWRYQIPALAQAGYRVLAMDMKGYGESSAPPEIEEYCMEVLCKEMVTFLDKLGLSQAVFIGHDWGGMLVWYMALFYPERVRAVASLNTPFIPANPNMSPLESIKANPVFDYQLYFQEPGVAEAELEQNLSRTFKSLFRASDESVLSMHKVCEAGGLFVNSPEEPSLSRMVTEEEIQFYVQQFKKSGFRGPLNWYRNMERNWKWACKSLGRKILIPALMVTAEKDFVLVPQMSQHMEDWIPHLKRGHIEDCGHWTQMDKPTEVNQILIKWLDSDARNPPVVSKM
CYP2C19 inhib – human CYP2C19 inhibition. inhibition, % at 5 µM. AID 778. 21% of 96,000 active. CYP2C19 Supersomes, luciferin-H EGE luminescence, 30 min. P33261;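 active = CYP2C19 inhibition above a set limit at 5 µM in the primary screen, cut at about 50% in these data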;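 also: plate controls were negative control wells for no effect and 2.5 mM tranylcypromine positive control for full effect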
sEH inh – soluble epoxide hydrolase (human) inhibition; P34913; recombinant human sEH enzymatic activity assay; inhibition, % at 2 µM; 0.34% of 91,000 active; in the data active = inhibition above about 80%
CYP2C9 inhib – blocks human cytochrome P450 2C9 | P11712 | CYP2C9 Supersomes, luciferin-H conversion, luminescence | inhibition, % at 5 µM | 20% of 96,000 active | AID 777;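 active = blocking of liver enzyme CYP2C9 beyond about 50% at 5 µM, limit read from the data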
CYP2C19 act – activators of human cytochrome P450 2C19. P33261. recombinant CYP2C19, luciferin-H EGE luminescence; stronger effect = higher value; 0 = fully inhibited enzyme, 1 = untreated enzyme. activation factor at 5 µM. 96,000 tested, under 10 active;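 active = activation factor of at least 2 at 5 µM in the primary screen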;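 also: 0 = wells with 2.5 mM tranylcypromine and 1 = vehicle-only wells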
Numbers without * were called inactive; . = not tested or not shown. The list is not random: actives were taken first. Their share in the collection is about 27%.

SMILES | CYP2C9 act | sEH activator | CYP2C19 inhib | sEH inh | CYP2C9 inhib | CYP2C19 act
COc1ccccc1N1CCN(/N=C/c2c(C)nn(-c3ccccc3)c2C)CC1 | 0.8 | -2 | 21 | 0 | 16 | 0.8
Cc1cccc(C)c1NC(=O)c1cc2c(=O)c3ccccc3oc2nc1C(F)(F)F | 0.9 | -4 | 3 | 6 | 10 | 1
CCOC(=O)c1ccc(NC(=O)N(CC)CC)cc1 | 0.9 | 1 | 43 | -3 | 9 | 0.6
CCC(=O)N1CCN=C1SCc1ccccc1Cl | 1.5 | 3 | 70* | 0 | -48 | 0.3
CC(C)n1c(SCC(=O)c2ccc3c(c2)OCCO3)nc2c1c(=O)n(C)c(=O)n2C | 0.7 | . | 14 | . | 26 | 0.9
CCC(C)NC(=O)CSc1nc2ccccc2c(=O)n1Cc1ccc(OC)cc1 (stereo unspecified) | 0.9 | -3 | 85* | 5 | 12 | 0.1
O=C(NCCCCCCNC(=O)OC1CCS(=O)(=O)C1)OC1CCS(=O)(=O)C1 (stereo unspecified) | 1 | -1 | 4 | 2 | 1 | 1
O=C(Nc1nc(-c2cccs2)c(-c2ccccc2)s1)c1ccco1 | 0 | . | 66* | . | 96* | 0.3
O=C(COC(=O)c1ccccc1)NCC1CCCO1 (stereo unspecified) | 1.3 | -7 | -3 | 6 | -25 | 1
COc1ccc(OC)c(N=c2ssnc2Cl)c1 | 0.1 | 1 | 64* | -4 | 94* | 0.4
CC(Cc1c[nH]c2ccccc12)NC(=O)C1CCCNC1=O (stereo unspecified) | 1.2 | 15 | -16 | -16 | -21 | 1.2
Cc1ccc(CSCCNC(=O)CSCc2ccc([N+](=O)[O-])cc2)cc1 | 0.3 | -6 | 58* | 7 | 75* | 0.4
O=C(NCc1cccs1)C1CCCN(S(=O)(=O)c2cccc3cccnc23)C1 (stereo unspecified) | 4.2* | . | 30 | . | -322 | 0.7
CC(=O)Nn1cnc2c(c1=O)C1(CCCCC1)Cc1ccccc1-2 | 0.7 | -9 | 37 | 9 | 32 | 0.6
Cc1nn(Cc2ccccc2Cl)c(C)c1C(=O)NC1=NCCS1 | 0.6 | -7 | 66* | 5 | 42 | 0.3
Cc1cc(C)nc(N2CCN(CC(=O)NCc3ccccc3)CC2)n1 | 1 | -4 | -9 | 2 | -4 | 1.1
Cc1ccc(C(=O)CC(C(=O)O)c2cn(CCC#N)c3ccccc23)cc1 (stereo unspecified) | 0.6 | . | 8 | . | 40 | 0.9
O=C1CC(Cc2ccccc2)C(=O)N1CCc1ccc2c(c1)OCO2 (stereo unspecified) | 0.8 | 14 | 86* | -16 | 23 | 0.1
Cc1ccc2cc3cc(C(=O)N(CC(=O)NC4CCCC4)c4cccc(C)c4C)sc3nc2c1 | 0.1 | -1 | 47 | 4 | 94* | 0.5
Cc1nc2c(F)c(F)c(C(F)(F)F)c(F)c2[nH]1 | 0.7 | . | 61* | . | 27 | 0.4
O=C1CCCCCN1CP(=O)(O)CN1CCOCC1 | 1 | . | 2 | . | 2 | 1
OCC(O)C(O)C(O)C(O)C1NCCS1 (stereo unspecified) | 1 | -10 | -10 | 8 | -5 | 1.1
CCn1c(C2CC(=O)N(Cc3ccccc3)C2)nc2ccccc21 (stereo unspecified) | 0.5 | -19 | 53* | 22 | 45 | 0.5
COc1ccc(Cn2c(C3CC3)nc3ccc(NC(=O)c4ccco4)cc3c2=O)cc1 | 0.5 | . | 54* | . | 55* | 0.5
O=C1/C(=C/c2cccs2)N=C(c2cccs2)N1Nc1ccccc1 | 0.1 | -13 | 3 | 9 | 93* | 1
SMILES | CYP2C9 act | sEH activator | CYP2C19 inhib | sEH inh | CYP2C9 inhib | CYP2C19 act
CC(C)(C)C(=O)Nc1ccccc1C(=O)N1CCCC1 | . | 3 | . | -4 | . | .
C(=N\N1CCN(Cc2ccccc2)CC1)/c1cccs1 | 0.9 | -12 | 60* | 11 | 13 | 0.4
COc1ccc(CNC(=S)Nc2cccc(C)c2C)cc1 | 1.1 | 2 | 49 | -2 | -14 | 0.5
O=C(CSc1nc(N2CCCCC2)nc(N2CCCCC2)n1)NC1CCCCC1 | . | 2 | . | -3 | . | .
Cc1cc(C)cc(N(C(=O)CNC(=O)c2cccs2)C(C(=O)NC2CCCC2)c2cccnc2)c1 (stereo unspecified) | 0.9 | 9 | 4 | -7 | 15 | 1
O=C(c1ccc(N2CCCCS2(=O)=O)cc1)N1CCN(c2ccc(N3CCOCC3)nn2)CC1 | 1 | . | -10 | . | 1 | 1.1
O=C(NCc1nnc(SCC(=O)N2CCC(Cc3ccccc3)CC2)o1)c1ccccc1F | 0.3 | -10 | 47 | 10 | 72* | 0.5
Cc1nn(Cc2ccccc2)c(C)c1CCC(=O)O | 1 | 0 | 5 | -2 | -4 | 1
O=C(C1CCC1)N1CCc2cc(S(=O)(=O)Nc3ccc4c(c3)OCCO4)ccc21 | 1 | . | 2 | . | 0 | 1
CNc1nc(SCc2ccc(C)cc2)nc2c1CCCC2 | 0.3 | 8 | 96* | -5 | 73* | 0
CCn1c(SCC(=O)N2CCCc3ccccc32)nnc1-c1ccoc1C | . | 0 | . | 5 | . | .
COc1ccc(N2CCN(C(=O)c3cn(C)c(=O)c4c3c3ccccc3n4C)CC2)cc1 | 0.9 | -10 | 3 | 10 | 9 | 1
Cc1nonc1OCCNC(=O)C12CC3CC(CC(C3)C1)C2 | 1 | -2 | 8 | 5 | -3 | 0.9
NCCOc1ccccc1-c1ccccc1 | 0.3 | . | 57* | . | 66* | 0.4
Cc1ccc(C(=O)COC(=O)CNC(=O)C(c2ccccc2)c2ccccc2)cc1[N+](=O)[O-] | 1.2 | 14 | 30 | -13 | -20 | 0.7
COc1cc2c(=O)n(CCCN3CCOCC3)c(=S)[nH]c2c(OC)c1OC | 0.9 | 8 | 1 | -8 | 6 | 1
Cc1ccc2c(c1)c1c3n2CC(=C2C(=O)OC(C)(C)OC2=O)NC3CCC1 (stereo unspecified) | 0.2 | -2 | 40 | 1 | 81* | 0.6
COc1cc(CNCCO)ccc1OCC(=O)Nc1ccc(Br)cc1 | 0.9 | 4 | 19 | -6 | 14 | 0.8
CCOC(=O)c1ccc(NCc2ccc(N(C)C)cc2)cc1 | 1 | -5 | 54* | 3 | 4 | 0.5
CCS(=O)(=O)N1CCCC(C(=O)NCCc2ccccc2)C1 (stereo unspecified) | 0.7 | -8 | 16 | 5 | 27 | 0.8
CN(C)c1ccc(C(=O)NCC2CCCO2)cc1 (stereo unspecified) | . | 3 | . | -4 | . | .
CCCCOC(=O)Nc1ccc(N2CCOCC2)cc1 | . | -2 | . | 6 | . | .
